Measured values taken from PubChem BioAssay (EPA / NIEHS).
Calls of active or inactive are those of the source. Rule for the calls: active = hit-call score of the fitted dose curve at least 0.9, where 1 is the maximum; inactive = score below 0.9.

Key:
Conditions in all cases: mRNA level, 48 h; actives raise or lower the signal
[1] = read-out: Bcl-2 (BAX) gene, BAX (gene 581); assay: LTEA_HepaRG_BAX: Life Technologies and Expression Analysis (LTEA) Assay for Bcl-2 (BAX) gene using HepaRG (AID 2283470)
Outline: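 qRT-PCR read-out of BAX mRNA, normalized to three housekeeping genes, after 48 h chemical exposure of human HepaRG cells in serum-free induction medium; eight-point half-log series, top 100 uM, 0.5% DMSO vehicle; bidirectional fit versus DMSO.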

[2] = read-out: adenosine kinase (ADK) gene, ADK (gene 132); assay: LTEA_HepaRG_ADK: Life Technologies and Expression Analysis (LTEA) Assay for adenosine kinase (ADK) gene using HepaRG (AID 2283471)
Outline: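 Differentiated HepaRG cells dosed 48 h in serum-free induction medium, 0.5% DMSO vehicle, eight half-log concentrations from 100 uM, in duplicate. ADK mRNA by TaqMan qRT-PCR normalised to ACTB, GAPDH, POLR2A; bidirectional fit versus DMSO.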

[3] = read-out: Alpha-fetoprotein (AFP) gene, AFP (gene 174); assay: LTEA_HepaRG_AFP: Life Technologies and Expression Analysis (LTEA) Assay for Alpha-fetoprotein (AFP) gene using HepaRG (AID 2283472);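 for AC50: AFP transcript by TaqMan qRT-PCR normalized to ACTB GAPDH and POLR2A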
Outline: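 qRT-PCR (Fluidigm TaqMan) readout of AFP transcript, normalized to three housekeeping genes, fitted bidirectionally against 0.5% DMSO baseline. HepaRG cells received chemicals for 48 h in serum-free induction medium, top concentration 100 uM, half-log steps.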

BCL2L11 (gene 10018) = assay: LTEA_HepaRG_BCL2L11: Life Technologies and Expression Analysis (LTEA) Assay for Bcl-2 (BCL2L11) gene using HepaRG (AID 2283473)
Outline: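 Cells were plated, cultured 48 h, switched to serum-free induction medium, then dosed in duplicate for 48 h at eight half-log concentrations up to 100 uM. Lysates underwent RNA isolation and TaqMan qRT-PCR; gain or loss versus DMSO was fitted.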

[4] = read-out: Apoptosis regulator Bcl-2 (Homo sapiens) (UniProt P10415); assay: LTEA_HepaRG_BCL2: Life Technologies and Expression Analysis (LTEA) Assay for Bcl-2 gene using HepaRG (AID 2283475)
Outline: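 qRT-PCR read-out (Fluidigm TaqMan) of BCL2 transcript, normalised to three housekeeping genes, after 48 h chemical exposure of HepaRG cells; 8-point half-log series, top 100 uM, 0.5% DMSO vehicle. Gain or loss of signal fitted relative to DMSO baseline.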

[5] = read-out: Bcl-2 (BID) gene, BID (gene 637); assay: LTEA_HepaRG_BID: Life Technologies and Expression Analysis (LTEA) Assay for Bcl-2 (BID) gene using HepaRG (AID 2283476)
Outline: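 HepaRG, 48 h exposure, 8-pt half-log series, top 100 uM, 0.5% DMSO vehicle, duplicates. Readout: BID mRNA by TaqMan qRT-PCR; housekeeping-normalized; bidirectional curve fit vs DMSO baseline.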

[6] = read-out: Cytochrome P450 (CYP24A1), CYP24A1 (gene 1591); assay: LTEA_HepaRG_CYP24A1: Life Technologies and Expression Analysis (LTEA) Assay for Cytochrome P450 (CYP24A1) using HepaRG (AID 2283478)
Outline: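 Human liver HepaRG cultures receive each chemical for 48 h across an eight-point half-log series topping at 100 uM in 0.5% DMSO. Induction or suppression of CYP24A1 mRNA is scored relative to vehicle after housekeeping-gene normalization.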

[7] = read-out: Cytochrome P450 (CYP1A2), CYP1A2 (gene 1544); assay: LTEA_HepaRG_CYP1A2: Life Technologies and Expression Analysis (LTEA) Assay for Cytochrome P450 (CYP1A2) using HepaRG (AID 2283479);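 for AC50: TaqMan qRT-PCR transcript level normalized to ACTB GAPDH and POLR2A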
Outline: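 Assesses CYP1A2 mRNA in human HepaRG liver cells after 48 h chemical exposure at up to 100 uM. Values come from qRT-PCR with bidirectional curve fitting relative to DMSO.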

Chain of Apoptosis regulator Bcl-2 (Homo sapiens) (P10415 whole entry, looked up): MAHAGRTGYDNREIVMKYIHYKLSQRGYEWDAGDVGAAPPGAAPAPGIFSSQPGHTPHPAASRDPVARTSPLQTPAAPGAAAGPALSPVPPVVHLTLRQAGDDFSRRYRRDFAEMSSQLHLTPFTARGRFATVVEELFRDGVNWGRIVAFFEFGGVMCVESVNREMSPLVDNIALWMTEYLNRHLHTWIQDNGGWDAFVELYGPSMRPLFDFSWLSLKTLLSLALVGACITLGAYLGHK

Structure (SMILES)	outcome [1]	outcome [2]	outcome [3]	outcome (BCL2L11 (gene 10018))	outcome [4]	outcome [5]	outcome [6]	outcome [7]	AC50 [3]	AC50 [4]	AC50 [7]	AC50 [6]	AC50 (BCL2L11 (gene 10018))	AC50 [5]
CCC(C)(C)c1ccc(O)cc1	inactive	inactive	inactive	inactive	inactive	inactive	inactive	inactive	–	–	–	–	–	–
COCCOCCO	inactive	inactive	inactive	inactive	inactive	inactive	inactive	inactive	–	–	–	–	–	–
O=P(Oc1ccccc1)(Oc1ccccc1)Oc1ccccc1	inactive	inactive	–	inactive	–	inactive	inactive	–	50 µM (active)	80.4 µM (active)	27.4 µM (active)	–	–	–
CCCCN(CCCC)N=O	inactive	inactive	inactive	inactive	inactive	inactive	inactive	inactive	–	–	–	–	–	–
Nc1ccc(Cl)cc1	inactive	inactive	inactive	inactive	inactive	inactive	inactive	–	–	–	33.4 µM (active)	–	–	–
ClC1=C(Cl)C2(Cl)C3C(Cl)C(Cl)CC3C1(Cl)C2(Cl)Cl (stereo not given)	inactive	inactive	–	inactive	inactive	inactive	inactive	inactive	15.2 µM (active)	–	–	–	–	–
CC(Cc1ccc(OCC(=O)O)cc1)NCC(O)c1csc(C(F)(F)F)n1 (stereo not given)	inactive	inactive	inactive	inactive	–	inactive	–	–	–	0.125 µM (active)	0.0181 µM (active)	0.00316 µM (active)	–	–
Cc1cccc(N)c1	inactive	inactive	inactive	inactive	inactive	inactive	inactive	–	–	–	50.2 µM (active)	–	–	–
O=P1(N(CCCl)CCCl)NCCCO1 (stereo not given)	inactive	inactive	inactive	inactive	inactive	inactive	inactive	inactive	–	–	–	–	–	–
CC(Cl)(Cl)C(=O)O	inactive	inactive	inactive	inactive	inactive	inactive	–	inactive	–	–	–	–	–	–
Nc1cc2c3c(c1)C(c1ccccc1)=N[C@@H](NC(=O)c1cccnc1)C(=O)N3CC2	inactive	inactive	inactive	inactive	inactive	inactive	inactive	–	–	–	50 µM (active)	–	–	–
CCCN(CCC)c1c([N+](=O)[O-])cc(C(C)C)cc1[N+](=O)[O-]	inactive	inactive	–	–	inactive	–	inactive	–	50 µM (active)	–	27.3 µM (active)	–	0.106 µM (active)	0.119 µM (active)
Cc1ccc(N)cc1N	inactive	inactive	inactive	inactive	inactive	inactive	inactive	–	–	–	21.5 µM (active)	–	–	–
O=C(O)C1C(C(=O)O)C2(Cl)C(Cl)=C(Cl)C1(Cl)C2(Cl)Cl (stereo not given)	inactive	inactive	inactive	inactive	inactive	inactive	inactive	inactive	–	–	–	–	–	–
c1cc2c3c(cccc3c1)CC2	inactive	inactive	inactive	inactive	inactive	inactive	inactive	inactive	–	–	–	–	–	–
ClC(Cl)c1ccccc1	inactive	inactive	inactive	inactive	inactive	inactive	inactive	inactive	–	–	–	–	–	–
CCN(CC)c1ccccc1	inactive	inactive	inactive	inactive	inactive	inactive	inactive	–	–	–	39 µM (active)	–	–	–
CCCCCCCc1ccc(O)cc1	inactive	inactive	inactive	inactive	inactive	inactive	inactive	inactive	–	–	–	–	–	–
ClC(Cl)(Cl)c1ccccc1	inactive	inactive	inactive	inactive	inactive	inactive	inactive	inactive	–	–	–	–	–	–
CCOP(=S)(Oc1ccc([N+](=O)[O-])cc1)c1ccccc1 (stereo not given)	inactive	inactive	–	inactive	inactive	inactive	inactive	–	29.4 µM (active)	–	24.2 µM (active)	–	–	–
CCCCN(CCCC)SN(C)C(=O)Oc1cccc2c1OC(C)(C)C2	inactive	inactive	inactive	inactive	inactive	inactive	inactive	inactive	–	–	–	–	–	–
CCOP(=S)(OCC)SCSCC	inactive	inactive	inactive	inactive	inactive	inactive	inactive	inactive	–	–	–	–	–	–
